Screens from PubChem.
Only some compounds are listed: those with a hit (about 2.4% of all), similar ones and a draw of the others.
HTT prom inh: HTT promoter inhibition | HEK293 HTT promoter firefly luciferase reporter, 24 h | Potency, µM (doses to about 57.5 µM), for the others: top-dose activity change, negative = inhibition, most hits filed as inhibitors | hit rate 0.93% among 48,000 | AID 1508623; further: potency means the concentration at half of the fitted maximal effect; nearly all actives have a fitted effect of over 50% in size
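HEK293 luciferase promoter-reporter cells (2,500/well) plated 24 h, then compounds added at up to 57.5 uM final for 24 h at 37 °C. Firefly luminescence by Dual-Glo, normalized to vehicle (0%) and zero RLU (-100%).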
NTMT1 inhibitor: blocks human N-terminal methyltransferase 1 activity; hit rate 2.5% among 59,000; NTMT1 MTase-Glo SAH luminescence, purified enzyme; Q9BV86; Potency, µM (doses to about 114 µM), for the others: at the top dose activity change, negative = inhibition, most hits filed as inhibitors;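 further: potency means the concentration at half of the fitted maximal effect; plate controls were DMSO vehicle for no effect and no enzyme for full effect; nearly all actives have a fitted effect of over 65% in size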
HTT-AS act: activators of huntingtin-antisense promoter activity; HEK293 HTT-AS promoter firefly luciferase reporter, 24 h; response scale: percent change from vehicle, -100% = no light; Potency, µM (series often up to 57.5 µM), for inactives: at the highest dose activity change, positive = activation, usual class: activators; hit rate 0.24% among 48,000; further: potency means the concentration at half of the fitted maximal effect; nearly all actives have a fitted effect of over 55% in size
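Quantitative HTS used concentration series of up to 57.5 uM final on HEK293 luciferase reporter cells, 24 h at 37 degrees C. Readout was Dual-Glo firefly luminescence.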
Sfp qHTS opt: Sfp PPTase inhibition, chemistry optimization; shares compounds with NTMT1 inhibitor; purified Sfp PPTase enzyme activity, qHTS; Potency, µM (top dose mostly 114 µM), for inactives: at the top dose activity change, negative = inhibition, actives largely listed as inhibitors; hit rate 78% among 230; AID 540350
Bsub HM489 growth: reduces growth of B. subtilis HM489 strain; hit rate 50% among 220; shares compounds with NTMT1 inhibitor; Potency, µM (doses to about 114 µM), for inactives: top-dose activity change, negative = inhibition, hits mostly inhibitors; AID 540353; B. subtilis HM489 (acpS-) growth, BacTiter-Glo, 5 h
Sfp PPTase gel: inhibitors of Bacillus subtilis Sfp PPTase, gel-based followup | shares compounds with NTMT1 inhibitor | purified Sfp PPTase, gel-based product detection | Potency, µM (top dose mostly 250 µM), without a hit: at the highest dose activity change, negative = inhibition, hits mostly inhibitors | hit rate 54% among 220 | AID 540355
Sfp SAR2: inhibits B. subtilis Sfp PPTase in second SAR round; hit rate 87% among 230; purified Sfp enzyme, PPTase activity, qHTS; shares compounds with NTMT1 inhibitor; AID 602370; Potency, µM (titrated, usually from 57.1 µM), inactives show at the highest dose activity change, negative = inhibition, most hits filed as inhibitors
HSD17B4 counter: inhibits human HSD17B4, off-target for HPGD inhibitors. shares compounds with NTMT1 inhibitor. purified HSD17B4, estradiol/NAD+, NADH fluorescence. Potency, µM (titrated, usually from 57.1 µM), for the others: top-dose activity change, negative = inhibition, hits mostly inhibitors. hit rate 10% among 230. AID 743187
ALDH1A1 counter: ALDH1A1 (human) inhibition, HPGD counter-screen; shares compounds with NTMT1 inhibitor; recombinant ALDH1A1, NADH fluorescence, propionaldehyde/NAD+; Potency, µM (highest dose often 57.1 µM), for the others: at the top dose activity change, negative = inhibition, most hits filed as inhibitors; hit rate 93% among 230
Starred values were filed as active, the others as inactive; ? = inconclusive; · = no result shown; ! = not confirmed by another sample; [ ] = another dose, or the depositor's remark. The call rests on the fitted dose curve; in most records, active means well fitted curve in the direction sought with a large enough effect; inconclusive means small, poorly fitted or top-dose-only effect, or another doubt; inactive means no such curve, though single readings can be large; an effect the other way counts as inactive or inconclusive.

SMILES | HTT prom inh | NTMT1 inhibitor | HTT-AS act | Sfp qHTS opt | Bsub HM489 growth | Sfp PPTase gel | Sfp SAR2 | HSD17B4 counter | ALDH1A1 counter
Cc1cc(C)cc(-n2c(C)cc(C(=O)C(=O)Nc3ccccc3F)c2C)c1 | 29.8% | -3.0% | ? | · | · | · | · | · | ·
Cc1ccnc(NC(=S)NCCN(C)c2cccc(C(F)(F)F)c2)c1 | · | -3.3% | · | ? | 2.7% | -11.0% | ? | -4.7% | 15.2µM*
Clc1ccc(CSc2nc3ncc(Br)cc3[nH]2)cc1Cl | · | 7.9% | · | · | · | · | · | · | ·
Cc1cc(C)nc(/N=C(\NC#N)N2CCN(c3cccc(C(F)(F)F)c3)CC2)c1 | · | 2.9% | · | ? | 41.8µM* | ? | ? | -9.3% | 24.1µM*
CCCCCOc1ccc(-c2cc(-c3ccc(C(=O)N[C@H]4C[C@@H](O)[C@@H](O)NC(=O)C5[C@@H](O)[C@@H](C)CN5C(=O)C([C@H](O)CC(N)=O)NC(=O)C([C@H](O)[C@@H](O)c5ccc(O)c(OS(=O)(=O)O)c5)NC(=O)C5C[C@@H](O)CN5C(=O)C([C@@H](C)O)NC4=O)cc3)no2)cc1 (stereo not given in full) | · | 1.4%[29.8 µM] | · | · | · | · | · | · | ·
C[C@@H]1O[C@@H](O[C@H]2[C@H](O)[C@@H](O)[C@H](OC3CCC4(C)C5CCC(C)(C(CO)OC6OC(CO)C(O)C(O)C6O)CC5=CCC4C3(C)C)O[C@@H]2CO)[C@H](O)[C@H](O)[C@H]1O (stereo not given in full) | · | -9.6%[12.6 µM] | · | · | · | · | · | · | ·
CCc1ccc(NC(=O)C2CCN(c3nc(-c4ccc(OC)cc4)no3)CC2)cc1 | ? | -4.5% | -48.3% | · | · | · | · | · | ·
CC(=O)N1CCN(C(=S)Nc2cc(C)ccn2)CC1 | · | ? | · | 33.2µM* | ? | 12.6µM* | 6.46µM* | -9.0% | 12.1µM*
Cc1cc(C)nc(NC(=S)N2CCN(c3nncs3)CC2)c1 | · | -25.0%[57.5 µM] | · | 13.2µM* | ? | 31.6µM* | 2.29µM* | 0.5% | 21.5µM*
Cc1cc(NS(=O)(=O)c2ccc(NC(=O)Cc3ccc(Cl)cc3)cc2)no1 | · | 10.1%[57.5 µM] | · | · | · | · | · | · | ·
C[C@@H]1CC(=O)Nc2cccc(-c3cnn(C(C)(C)C)c3)c2N1 | · | 14.3% | · | · | · | · | · | · | ·
c1cc(-c2cnn3cc(-c4ccc(OCCN5CCCCC5)cc4)cnc23)ccn1 | -22.2% | 34.1µM*! | -24.4% | · | · | · | · | · | ·
Cc1ccc(-n2ncc3c(NCCc4ccccc4)ncnc32)cc1C | 20.9% | -2.1% | ? | · | · | · | · | · | ·
CCOC(=O)c1c(-c2ccccc2)oc2ccc(OCc3cccc(Br)c3)cc12 | -18.2% | 17.6% | -20.9% | · | · | · | · | · | ·
C=C1CCC2C(OC(=O)C2(O)COC(C)=O)C2C(=C)C(O)CC12 (stereo not given) | · | 8.7%[29.8 µM] | · | · | · | · | · | · | ·
COc1ccc(C2NC(=O)c3ccccc3N2)cc1COc1c(C)cc(NC(C)=O)cc1C (stereo not given) | · | -0.3% | · | · | · | · | · | · | ·
Cc1cc(C)n2ncc(C(=O)Nc3ccc(S(C)(=O)=O)cc3)c2n1 | · | -0.5%[57.5 µM] | · | · | · | · | · | · | ·
C=C1CC[C@@H]2[C@](C)(CC[C@H](O)[C@@]2(C)CCC=C(C)C)[C@@H]1Cc1c[nH]c2ccccc12 | · | 2.5%[29.8 µM] | · | · | · | · | · | · | ·
